From PubChem BioAssay (Tox21)
Values without a mark were called inactive. Results filed as inconclusive are left out. Activity calls are given as the source filed them. Calls follow the shape of the full dose curve.

What follows are molecules tested against Acetylcholinesterase (Homo sapiens) (UniProt P22303) (assay: Acetylcholinesterase (AChE) small molecule antagonists: enzyme-based qHTS assay (AID 1347397; also: nearly all actives have a fitted effect of over 55% in size)). Conditions: Potency: AChE enzyme activity inhibition; outcome: AChE enzyme activity inhibition; series mostly up to 115 µM; activity change, negative = inhibition: at the top concentration.
Sequence of Acetylcholinesterase (Homo sapiens) (P22303 whole entry, looked up): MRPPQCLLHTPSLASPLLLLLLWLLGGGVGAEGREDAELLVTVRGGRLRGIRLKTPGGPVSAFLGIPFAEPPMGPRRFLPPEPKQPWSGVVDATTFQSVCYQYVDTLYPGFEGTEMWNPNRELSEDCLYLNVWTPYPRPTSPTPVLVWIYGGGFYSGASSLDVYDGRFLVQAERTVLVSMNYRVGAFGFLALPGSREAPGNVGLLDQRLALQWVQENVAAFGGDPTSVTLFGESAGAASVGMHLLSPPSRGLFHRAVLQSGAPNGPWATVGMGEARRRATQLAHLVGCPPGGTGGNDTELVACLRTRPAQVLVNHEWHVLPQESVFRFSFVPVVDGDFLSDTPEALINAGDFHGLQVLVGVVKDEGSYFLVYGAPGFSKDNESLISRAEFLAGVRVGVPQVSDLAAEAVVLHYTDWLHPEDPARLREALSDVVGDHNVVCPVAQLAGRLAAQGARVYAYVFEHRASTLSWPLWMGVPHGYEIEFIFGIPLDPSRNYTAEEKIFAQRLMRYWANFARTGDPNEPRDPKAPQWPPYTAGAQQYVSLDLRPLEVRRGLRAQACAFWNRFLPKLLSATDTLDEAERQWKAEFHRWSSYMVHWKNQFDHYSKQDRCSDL
Procedure, shortened: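 Colorimetric DTNB readout of acetylthiocholine hydrolysis, 10 min at room temperature, after 30 min room-temperature exposure of 50 mU/mL recombinant human enzyme to compound; DMSO vehicle control.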
% is scaled to controls: 0 for no effect and ±100 for the full control effect.

| Compound | activity change, negative = inhibition |
| --- | --- |
| COc1ccc2c(c1)c1c3n2CCN(C)C3=NCC1 | 1.12% [at 53 µM] |
| COc1cnc(NS(=O)(=O)c2ccc(N)cc2)nc1 | 0.852% [at 53 µM] |
| CC(=O)N[C@@H](CCC(=O)O)C(=O)O | 0.584% [at 53 µM] |
| C=C(C)c1ccccc1 | 0.136% |
| O=C(O)c1cc(C(=O)O)c(C(=O)O)cc1C(=O)O | 2.84% |
| O=c1[nH]c(=O)n([C@H]2O[C@H](CO)[C@@H](O)[C@@H]2O)cc1/C=C\Br | -0.364% [at 53 µM] |
| CC(=O)OC(OC(C)=O)c1ccc([N+](=O)[O-])o1 | 0.136% |
| COc1cccc(O)c1O | 0.885% |
| Cc1ccc(O)cn1 | 0.409% |
| O=C(O)c1ccccc1C(=O)Nc1ccc(S(=O)(=O)Nc2nccs2)cc1 | 0.0047% [at 53 µM] |
| CC[N+](C)(CC)CCOC(=O)C(O)(c1ccccc1)C1CCCCC1 (stereo not given) | 0% [at 53 µM] |
| CC(=O)Nc1cccc(C)c1 | 0% |
| CCOC(=O)CS | 5.84% |
| CCOc1ccccc1OCC | 0.52% |
| CC(C)(O)c1ccccc1CC[C@@H](SCC1(CC(=O)O)CC1)c1cccc(/C=C/c2ccc3ccc(Cl)cc3n2)c1 | -0.564% [at 53 µM] |
| O=C(N[C@H](CO)[C@H](O)c1ccc([N+](=O)[O-])cc1)C(Cl)Cl | 1.45% |
| CCC(Cl)CCC(Cl)C(Cl)CC(Cl)C(Cl)C(Cl)CCl (stereo not given) | -4.77% |
| C#C[C@]1(OC(C)=O)CC[C@H]2[C@@H]3CCC4=C/C(=N/O)CC[C@@H]4[C@H]3CC[C@@]21CC | 0.139% [at 53 µM] |
| ON=C1CCCC1 | -0.818% |
| C1CCC2(CCCCO2)OC1 | 0.235% |

| Compound | activity change, negative = inhibition |
| --- | --- |
| Cc1c(C(=O)NCCO)[n+](=O)c2ccccc2n1[O-] | 2.2% [at 53 µM] |
| CCO[Si](C)(OCC)OCC | -0.354% |
| CCCC(CC)CCCCCCCN (stereo not given) | -0.125% |
| CC(C)CCCCOC(=O)c1ccccc1C(=O)OCCCCC(C)C | -3.67% |
| CC(C)(C)C1CCC(CC2=C(O)c3ccccc3C(=O)C2=O)CC1 (stereo not given) | 0.139% [at 53 µM] |
| CCCCCCCC[Si](OCC)(OCC)OCC | 0.206% |
| CC[C@H]1CC[C@H](NCc2cc3c(cc2OC)[C@H]2C[C@H]2C(=O)N3C)[C@H](c2ccccc2)N1 | -10.3% |
| CCC(C)COC(=O)CC(C)C (stereo not given) | -0.494% |
| COC(=O)c1ccc(I)cc1S(=O)(=O)NC(=O)Nc1nc(C)nc(OC)n1 | -0.657% |
| CC(C)(C)C(=O)/C=C/c1ccc(Cl)cc1 | -1.79% |
| O=C(O)CCCc1ccccc1 | 0.131% [at 53 µM] |
| O=C(/C=C/c1ccccc1)OC/C=C/c1ccccc1 | -3.3% |
| ClC(Cl)(Br)Br | 0.818% |
| C=C(C)C(=O)OCCC[Si](Cl)(Cl)Cl | 3.68% |
| CC(C)NC(=O)c1ccc(C=O)cc1 | 0% [at 53 µM] |
| CC(C(=O)O)c1ccc2c(c1)Cc1cccnc1O2 (stereo not given) | -0.991% [at 53 µM] |
| CO[Si](C)(OC)c1ccccc1 | -2.62% |
| CC/C=C\CC/C=C/CO | -0.278% |
| COc1cccc([C@H](O)C2CCN(CCc3ccc(F)cc3)CC2)c1OC | 1.64% |
| CCOc1ccc2c(c1)C(C)CC(C)(C)N2 (stereo not given) | -0.589% |

These molecules were tested against Acetylcholinesterase (Homo sapiens) (UniProt P22303) (assay: Acetylcholinesterase (AChE) small molecule antagonists: fluorescence cell-based qHTS assay (AID 1347398; also: nearly all actives have a fitted effect of over 50% in size; also: potency is read from the fitted curve at half-maximal effect)). Conditions: SH-SY5Y cells; Potency: AChE activity; outcome: AChE activity; series mostly up to 115 µM; activity change, negative = inhibition: at the top concentration.
Procedure, shortened: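 Cellular AChE activity read as thiocholine from acetylthiocholine hydrolysis, detected by Thiolite Green fluorescence at 490/520 nm after 40 min at room temperature. Compounds were pre-incubated 30 min at 37 C on adherent SH-SY5Y cells.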

| Compound | activity change, negative = inhibition | Potency |
| --- | --- | --- |
| COc1ccc2c(c1)c1c3n2CCN(C)C3=NCC1 | -1.86% [at 53.7 µM] |  |
| COc1cnc(NS(=O)(=O)c2ccc(N)cc2)nc1 | 0.0375% [at 53.7 µM] |  |
| CC(=O)N[C@@H](CCC(=O)O)C(=O)O | 3.05% [at 53.7 µM] |  |
| C=C(C)c1ccccc1 | 1.53% |  |
| O=C(O)c1cc(C(=O)O)c(C(=O)O)cc1C(=O)O | 5.24% |  |
| O=c1[nH]c(=O)n([C@H]2O[C@H](CO)[C@@H](O)[C@@H]2O)cc1/C=C\Br | 1.56% [at 53.7 µM] |  |
| CC(=O)OC(OC(C)=O)c1ccc([N+](=O)[O-])o1 | 0.293% |  |
| COc1cccc(O)c1O | -11.6% |  |
| Cc1ccc(O)cn1 | 1.29% |  |
| O=C(O)c1ccccc1C(=O)Nc1ccc(S(=O)(=O)Nc2nccs2)cc1 | 1.55% [at 53.7 µM] |  |
| CC[N+](C)(CC)CCOC(=O)C(O)(c1ccccc1)C1CCCCC1 (stereo not given) | 2.6% [at 53.7 µM] |  |
| CC(=O)Nc1cccc(C)c1 | 2.28% |  |
| CCOC(=O)CS | 36.5% |  |
| CCOc1ccccc1OCC | 0.993% |  |
| CC(C)(O)c1ccccc1CC[C@@H](SCC1(CC(=O)O)CC1)c1cccc(/C=C/c2ccc3ccc(Cl)cc3n2)c1 | 15.7% [at 53.7 µM] |  |
| O=C(N[C@H](CO)[C@H](O)c1ccc([N+](=O)[O-])cc1)C(Cl)Cl | 1.1% |  |
| CCC(Cl)CCC(Cl)C(Cl)CC(Cl)C(Cl)C(Cl)CCl (stereo not given) | -2.46% |  |
| C#C[C@]1(OC(C)=O)CC[C@H]2[C@@H]3CCC4=C/C(=N/O)CC[C@@H]4[C@H]3CC[C@@]21CC | 7.11% [at 53.7 µM] |  |
| ON=C1CCCC1 | 1.26% |  |
| C1CCC2(CCCCO2)OC1 | 0.562% |  |

| Compound | activity change, negative = inhibition | Potency |
| --- | --- | --- |
| Cc1c(C(=O)NCCO)[n+](=O)c2ccccc2n1[O-] | 8.11% [at 53.7 µM] |  |
| CCO[Si](C)(OCC)OCC | -0.0144% |  |
| CCCC(CC)CCCCCCCN (stereo not given) | -10% |  |
| CC(C)CCCCOC(=O)c1ccccc1C(=O)OCCCCC(C)C | -3.6% |  |
| CC(C)(C)C1CCC(CC2=C(O)c3ccccc3C(=O)C2=O)CC1 (stereo not given) | -4.3% [at 53.7 µM] |  |
| CCCCCCCC[Si](OCC)(OCC)OCC | -6.65% |  |
| CC[C@H]1CC[C@H](NCc2cc3c(cc2OC)[C@H]2C[C@H]2C(=O)N3C)[C@H](c2ccccc2)N1 |  | 35.6 µM (active) |
| CCC(C)COC(=O)CC(C)C (stereo not given) | 5.88% |  |
| COC(=O)c1ccc(I)cc1S(=O)(=O)NC(=O)Nc1nc(C)nc(OC)n1 | 3.41% |  |
| CC(C)(C)C(=O)/C=C/c1ccc(Cl)cc1 | 0.753% |  |
| O=C(O)CCCc1ccccc1 | 3.07% [at 53.7 µM] |  |
| O=C(/C=C/c1ccccc1)OC/C=C/c1ccccc1 | -4.65% |  |
| ClC(Cl)(Br)Br | 5.54% |  |
| C=C(C)C(=O)OCCC[Si](Cl)(Cl)Cl | -1.15% |  |
| CC(C)NC(=O)c1ccc(C=O)cc1 | -5.22% [at 53.7 µM] |  |
| CC(C(=O)O)c1ccc2c(c1)Cc1cccnc1O2 (stereo not given) | 2.71% [at 53.7 µM] |  |
| CO[Si](C)(OC)c1ccccc1 | -0.442% |  |
| CC/C=C\CC/C=C/CO | 4.64% |  |
| COc1cccc([C@H](O)C2CCN(CCc3ccc(F)cc3)CC2)c1OC | -7.37% |  |
| CCOc1ccc2c(c1)C(C)CC(C)(C)N2 (stereo not given) | -3.1% |  |
